The values below come from PubChem BioAssay (Tox21).

A short description of assay [1]: A CellTox Green Cytotoxicity Assay to monitor cytotoxicity in HEK293 cells - 32 hour (AID 1224881). Further: nearly all actives have a fitted effect of over 40% in size. Further: potency means the concentration at half of the fitted maximal effect. The gist of the method: (§1)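 Seeding of HEK293 cells together with cytotoxicity dye preceded a 5 h incubation at 37 C/5% CO2. Test compounds in DMSO were then added and fluorescence monitored across 40 h.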
Assay [2] can be described thus: A CellTox Green Cytotoxicity Assay to monitor cytotoxicity in HepG2 cells - 0 hour (AID 1224882). Further: nearly all actives have a fitted effect of over 35% in size. The method in brief: (§2)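 Nonlytic assay: viable cells exclude the dye, so fluorescence scales with cell death. HepG2 at 600 cells/well, compounds added after 5 h, signal read across 40 h.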
The nature of assay [3]: A CellTox Green Cytotoxicity Assay to monitor cytotoxicity in HepG2 cells - 32 hour (AID 1224883). Further: nearly all actives have a fitted effect of over 50% in size. The gist of the method:
as §2

Assay [4] is described as follows: A CellTox Green Cytotoxicity Assay to monitor cytotoxicity in HEK293 cells - 8 hour (AID 1224884). Further: nearly all actives have a fitted effect of over 35% in size. The method in brief: as §1
Assay [5] in a line: qHTS RealTime-Glo MT Cell Viability Assay in HepG2 cells - 16 hour (AID 1224885). Further: nearly all actives have a fitted effect of over 50% in size. The method in brief:
(§3)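 Viability was tracked continuously by NanoLuc luminescence from prosubstrate reduced by living HepG2 cells, at successive time points over 40 h of compound exposure. Cells with reagent were preincubated 5 h at 37 °C before compound addition.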

Assay [6] is described as follows: qHTS RealTime-Glo MT Cell Viability Assay in HEK293 cells - 24 hour (AID 1224886). Further: top concentration of the series differs between compounds; nearly all actives have a fitted effect of over 50% in size. The method in brief:
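Viability tracked continuously by luminescence as live cells reduce a prosubstrate for NanoLuc; HEK293 cells preincubated 5 h, compound-treated at 37 C, and read at 0, 8, 16, 24, 32 and 40 h.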

Assay [7] is described as follows: qHTS RealTime-Glo MT Cell Viability Assay in HEK293 cells - 8 hour (AID 1224887). Further: top concentration of the series differs between compounds; nearly all actives have a fitted effect of over 50% in size. The gist of the method: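 Tox21 screen in HEK293 using RealTime-Glo MT chemistry, with cells and reagent co-dispensed. Luminescence proportional to viable cell number was captured at intervals during 40 h compound exposure at 37 C.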
Assay [8] is described as follows: A CellTox Green Cytotoxicity Assay to monitor cytotoxicity in HEK293 cells - 16 hour (AID 1224888). Further: nearly all actives have a fitted effect of over 35% in size. The gist of the method:
as §1

A short description of assay [9]: qHTS RealTime-Glo MT Cell Viability Assay in HepG2 cells - 0 hour (AID 1224889). Further: nearly all actives have a fitted effect of over 50% in size. The method in brief: as §3
Assay [10] in a line: qHTS assay to identify small molecule antagonists of the estrogen receptor alpha (ER-alpha) signaling pathway using the BG1 cell line in the presence of 0.1 nM 17-beta-estradiol - cell viability counter screen (AID 1259241). Further: nearly all actives have a fitted effect of over 40% in size. Further: potency means the concentration at half of the fitted maximal effect. The method in brief: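 VM7Luc4E2, 4,000 cells/well, phenol red-free medium + 10% charcoal-stripped FBS; 24 hr plating; cpd + 0.1 nM E2 final, 22 hr 37C/5% CO2; CellTiter-Fluor 30 min, fluorescence.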

Assay [11] is described as follows: qHTS assay to identify small molecule antagonists of the androgen receptor (AR) signaling pathway using the MDA cell line in the presence of 0.5 nM R1881 - cell viability counter screen (AID 1259242). Further: nearly all actives have a fitted effect of over 45% in size. The gist of the method: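 R1881 at 0.5 nM final stimulated MDA-kb2 cells during 16 hr compound treatment at 37C. Cytotoxicity read: CellTiter-Fluor fluorescence after 30 min.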

The target of assay [12] is Estrogen receptor (Homo sapiens) (UniProt P03372). The assay can be described thus: qHTS assay to identify small molecule antagonists of the estrogen receptor alpha (ER-alpha) signaling pathway using the BG1 cell line in the presence of 0.1 nM 17-beta-estradiol (AID 1259244). Further: nearly all actives have a fitted effect of over 50% in size. The gist of the method: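 VM7Luc4E2; 4xERE-luciferase; 0.1 nM E2 final; 22 h co-incubation, 37C; ONE-Glo luminescence after 30 min at room temperature.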
Chain of Estrogen receptor (Homo sapiens) (P03372 whole entry, looked up): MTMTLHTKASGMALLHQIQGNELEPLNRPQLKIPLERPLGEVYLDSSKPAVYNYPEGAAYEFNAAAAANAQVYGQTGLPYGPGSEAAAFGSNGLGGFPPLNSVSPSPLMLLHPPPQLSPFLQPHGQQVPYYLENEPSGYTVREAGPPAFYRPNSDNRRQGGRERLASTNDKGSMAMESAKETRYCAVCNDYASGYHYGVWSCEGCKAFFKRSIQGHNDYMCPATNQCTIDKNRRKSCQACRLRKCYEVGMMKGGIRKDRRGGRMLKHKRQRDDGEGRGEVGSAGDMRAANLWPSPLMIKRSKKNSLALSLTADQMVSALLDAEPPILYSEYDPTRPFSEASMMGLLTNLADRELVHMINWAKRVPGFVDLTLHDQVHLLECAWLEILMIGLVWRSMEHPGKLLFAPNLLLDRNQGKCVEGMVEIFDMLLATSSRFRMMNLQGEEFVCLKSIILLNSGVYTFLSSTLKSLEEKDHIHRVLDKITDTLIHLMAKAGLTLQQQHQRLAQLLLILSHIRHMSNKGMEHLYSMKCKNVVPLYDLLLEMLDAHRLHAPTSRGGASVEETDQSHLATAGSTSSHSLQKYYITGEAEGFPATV

Assay [13] is described as follows: qHTS assay to identify small molecule HDAC inhibitors (AID 1259364). Further: potency means the concentration at half of the fitted maximal effect.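 Further: wild-type HCT-116 cells with endogenous class I/II HDAC activity; nearly all actives have a fitted effect of over 45% in size.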 The method in brief: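 Relative class I and II HDAC activity is taken from the luminogenic signal in HCT-116 cells, with compound exposure 2 hr and reagent development 30 min at room temperature.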
The nature of assay [14]: qHTS assay to identify small molecule agonists of the sonic hedgehog signaling (Shh) pathway - cell viability counter screen (AID 1259366). Further: nearly all actives have a fitted effect of over 50% in size. Further: potency means the concentration at half of the fitted maximal effect. The method in brief: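 Cytotoxicity counter screen run in the same wells as the Shh reporter assay. NIH/3T3 cells carrying a Gli1 response element–driven luciferase were treated with DMSO-dissolved compounds for 24hr, and live-cell protease activity was measured with CellTiter-Fluor.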

Assay [15] is described as follows: qHTS assay to identify small molecule antagonists of the sonic hedgehog signaling (Shh) pathway - cell viability counter screen (AID 1259367). Further: nearly all actives have a fitted effect of over 55% in size. Further: potency means the concentration at half of the fitted maximal effect. The gist of the method:
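Cells: 3T3 Gli1-Luc, 2,000/well, 4 hr pre-incubation. Compounds in DMSO, then conditioned medium. Incubation 24 hr, 37C, 5% CO2. CellTiter-Fluor at 23 hr, 1 hr, fluorescence.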

The nature of assay [16]: qHTS assay to identify small molecule agonists of the sonic hedgehog signaling (Shh) pathway (AID 1259368; calls by dose curve;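 further: NIH/3T3-derived 3T3Gli1-Luc cells carrying a stable Gli1-driven firefly luciferase reporter; series mostly up to about 92 µM; nearly all actives have a fitted effect of over 15% in size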). The method in brief:
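Mouse fibroblast (NIH/3T3) reporter cells with stably integrated Gli1-Luc were treated 24 hr with compound; firefly luciferase luminescence served as the read-out.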

The nature of assay [17]: qHTS assay to identify small molecule phospholipidosis (PLD) inducers (AID 1259344; active means well fitted curve in the direction sought with a large enough effect; an effect the other way counts as inactive or inconclusive). The gist of the method: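 Phospholipidosis is scored by imaging LipidTOX-stained pits in HepG2 cells exposed to compound for 24 h at 37 C; pit counts and integrated intensities per well and per cell serve as outputs.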
Assay [18] is described as follows: qHTS assay to identify small molecule HDAC inhibitors - cell viability counter screen (AID 1259365). Further: nearly all actives have a fitted effect of over 50% in size. Further: potency means the concentration at half of the fitted maximal effect. The gist of the method: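 Luminescence from CellTiter-Glo, developed 30min at room temperature, reports viability of wild-type HCT-116 cells treated 2hr with compounds at 37 C and 5% CO2 after overnight plating.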
A short description of assay [19]: A CellTox Green Cytotoxicity Assay to monitor cytotoxicity in HepG2 cells - 8 hour (AID 1224890). Further: nearly all actives have a fitted effect of over 45% in size. The method in brief:
as §2

Unmarked numbers belong to inactive results. Inconclusive results are not listed. Activity calls are given as the source filed them. Unless noted, the call rests on the fitted dose curve; in most records, active means well fitted curve in the direction sought with a large enough effect in the repeat runs; inconclusive means weak or mixed curves; inactive means no such curve, though single readings can be large; an effect the other way counts as inactive or inconclusive.

Consider `CC(=O)c1cccc([N+](=O)[O-])c1`, for which the Potency entry in assay [1], in assay [2], in assay [3], in [4], in assay [5] and in assay [6] was “inactive” in each case. The Potency entry in [7], in [8], in assay [9], in assay [10], in assay [11] and in assay [12] was “inactive” in each case. Besides, the Potency entry in assay [13], in [14] and in assay [15] was “inactive” in each case. For the same molecule, in assay [16], the result was inactive.
For the molecule `CC[N+](C)(CC)CCOC(=O)C(O)(c1ccccc1)C1CCCCC1` (centres undefined), the Potency entry in assay [1], in assay [2], in assay [3], in assay [4], in [5] and in assay [6] was “inactive” throughout. Also, the Potency result in assay [7], in [8], in [9], in assay [10], in assay [11] and in assay [12] was “inactive” each time. For the same molecule, the Potency entry in [17], in assay [13], in [18], in [14] and in assay [15] was “inactive” throughout. Also, in assay [16], the molecule was classed as inactive.
Consider `O=C1CCC(=O)O1`, for which the Potency entry in assay [1], in assay [2], in assay [3], in assay [4], in assay [5] and in [6] was “inactive” in each case. Further, the Potency entry in assay [8], in assay [9], in assay [19], in assay [10], in assay [11] and in [12] was “inactive” in each case. The Potency result in assay [13], in [18], in assay [14] and in assay [15] was “inactive” throughout. In addition, the molecule was classed as inactive in assay [16].
With `CCCCC1=NC2(CCCC2)C(=O)N1Cc1ccc(-c2ccccc2-c2nn[nH]n2)cc1`, the Potency entry in assay [1], in assay [2], in assay [3], in assay [4], in assay [5] and in assay [6] was “inactive” in each case. Besides, the Potency result in [7], in assay [9], in assay [19], in assay [11], in [12] and in assay [17] was “inactive” in each case. Moreover, the Potency result in [13] and in [18] was “inactive” each time. The figures for the Potency in assay [14] and in assay [15] were 4.22 µM (active) and 6.68 µM (active), respectively. In assay [16], the result was inactive.
With `O=C(O)C(S)C(S)C(=O)O` (centres undefined), the Potency entry in [1], in assay [2], in assay [3], in assay [4], in [5] and in [6] was “inactive” each time. The Potency entry in assay [8], in [9], in [10], in assay [11], in assay [17] and in assay [13] was “inactive” in each case. For the same molecule, the Potency result in [18], in assay [14] and in assay [15] was “inactive” in each case. Further, the outcome in assay [16] was inactive.
Turning to `Nc1ccc(N)c2c1C(=O)c1ccccc1C2=O`, the Potency result in assay [1], in assay [2], in assay [3], in [4], in assay [5] and in assay [8] was “inactive” throughout. Further, the Potency result in assay [9] and in [19] was “inactive” in each case. Also, the Potency was 12.2 µM (active) in assay [10]; 21.7 µM (active) in [13]; 30.6 µM (active) in assay [18]; 21.7 µM (active) in [14]; 10.9 µM (active) in assay [15]. The outcome in assay [16] was inactive.
With `CCCCC(CC)CN1C(=O)C2C3C=CC(C3)C2C1=O` (centres undefined), the Potency in assay [1] is 30.9 µM (active). The Potency entry in assay [2], in assay [3], in [4], in [5], in [8] and in assay [9] was “inactive” throughout. Further, the Potency result in [19], in assay [10], in [11], in assay [13], in assay [18] and in [14] was “inactive” throughout. Further, the call in assay [16] was inactive.
Consider `Nc1ccc(S(=O)(=O)Nc2ccccc2)cc1`, for which the Potency entry in assay [1], in assay [2], in assay [3], in assay [4], in assay [5] and in [6] was “inactive” in each case. Further, the Potency entry in assay [8], in [9], in assay [19], in assay [10], in assay [11] and in [17] was “inactive” each time. In addition, the Potency result in assay [13], in assay [18], in assay [14] and in assay [15] was “inactive” in each case. Besides, in assay [16], the call was inactive.
